UDG counterscr: Primary qHTS assay for inhibitors of Activation Induced Cytidine Deaminase (AID): UDG Counterscreen signal | Uracil-DNA glycosylase | FRET deamination/UDG coupled assay, UDG read, 4 h | Potency, µM (highest dose often 115 µM), most hits filed as inhibitors | hit rate 0.14% among 91,000 | AID 1347430, 2020; further: nearly all actives have a fitted effect of over 65% in size
AID inh: Primary qHTS assay for inhibitors of Activation Induced Cytidine Deaminase (AID): AID signal; Single-stranded DNA cytosine deaminase (Homo sapiens), Q9GZX7; AID deamination FRET fluorescence, UDG-coupled, 4 h; Potency, µM (doses to about 115 µM), most hits filed as inhibitors; hit rate 0.32% among 91,000; further: nearly all actives have a fitted effect of over 25% in size
Target sequence (Q9GZX7 whole entry, looked up): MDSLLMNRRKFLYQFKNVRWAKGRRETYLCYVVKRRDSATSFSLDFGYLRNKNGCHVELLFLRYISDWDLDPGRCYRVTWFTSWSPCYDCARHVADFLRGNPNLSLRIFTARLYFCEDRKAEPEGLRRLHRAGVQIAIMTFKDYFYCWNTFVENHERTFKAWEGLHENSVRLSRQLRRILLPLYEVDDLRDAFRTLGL
DRV1 agonist: qHTS for Agonists of Human Resolvin D1 Receptor DRV1; Probable G-protein coupled receptor 32 (Homo sapiens), O75388; CHO-K1 GPR32 beta-arrestin PathHunter luminescence, 90 min; zero percent set by DMSO-only wells; activation, % at 76.9 µM; hit rate 2.5% among 48,000;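 active means activation of at least 60% and not above a set upper limit, about 1 call in 100 departs from these limits; inconclusive means activation of 40% to 60%, or above that upper limit; inactive means activation under 40%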
Target sequence (O75388 whole entry, looked up): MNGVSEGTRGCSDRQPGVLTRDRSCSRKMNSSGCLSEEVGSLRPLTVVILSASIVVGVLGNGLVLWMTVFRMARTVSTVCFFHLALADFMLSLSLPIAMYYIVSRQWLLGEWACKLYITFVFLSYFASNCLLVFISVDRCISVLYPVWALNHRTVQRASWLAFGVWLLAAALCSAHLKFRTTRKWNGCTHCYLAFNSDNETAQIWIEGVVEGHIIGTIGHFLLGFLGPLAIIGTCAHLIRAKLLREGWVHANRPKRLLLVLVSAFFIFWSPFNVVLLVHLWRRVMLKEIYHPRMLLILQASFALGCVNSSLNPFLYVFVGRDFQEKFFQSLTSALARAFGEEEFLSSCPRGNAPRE
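Agonism was scored by beta-Gal fragment complementation (chemiluminescent read, 1 h detection at ambient temperature) reporting beta-arrestin binding to GPR32 in engineered CHO-K1 cells. Compound treatment lasted 90 min at 37 C, normalized to a DMSO basal control.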
Numbers stand for hits; - = inactive; ? = inconclusive; . = not tested or not shown; ! = a repeat was not active. This excerpt belongs to a sample that is enriched for hits. Unless noted, the call rests on the fitted dose curve; in most records, active means well fitted curve in the direction sought with a large enough effect; inconclusive means small, poorly fitted or top-dose-only effect, or another doubt; inactive means no such curve, though single readings can be large; an effect the other way counts as inactive or inconclusive.

SMILES	UDG counterscr	AID inh	DRV1 agonist
CCOC(=O)C1CCCN(C(=O)Cn2c(=O)cc(C)c3c(C)nn(C)c32)C1 (configuration not stated)	?	-	81
COc1ccccc1CCNC(=O)c1csc2ccccc12	-	-	.
CC(C)Cn1c(SCC(=O)Nc2ccc(Cl)cn2)nc2ccccc21	-	-	.
Cc1ccc(NC(=O)c2sc3nc4c(cc3c2N)CN(Cc2ccccc2)CC4)cc1	-	-	116
CC(C)CN(CC(C)C)C(=S)NCc1ccco1	-	-	.
COc1cccc(CNC(=O)c2oc3c(c2C)-c2nn(Cc4cccc(Cl)c4)cc2CC3)c1OC	-	79µM	-
COc1ccc(NS(=O)(=O)c2ccc3[nH]c4c(c3c2)CCCCC4)cc1	-	-	74
COc1ccc(NC(=O)Cn2nnc(C(=O)NCCc3ccccc3)c2N)cc1	-	-	-
Cn1nc(-c2ccc(OCC(=O)Nc3cccc(C(F)(F)F)c3)cc2)c2ccccc2c1=O	-	-	85
COc1cccc(N2CCN(C(=O)c3cnn(-c4ccccc4Cl)c3C3CCN(C(=O)OC(C)(C)C)CC3)CC2)c1	?	?	-
O=C(Nc1cccc(C(F)(F)F)c1)c1cn2c3c(cccc3c1=Nc1cccc(C(F)(F)F)c1)CCC2	-	-	.
Cc1cc(N2CCCCC2)nc2ccc(NC(=O)c3ccc(F)cc3)cc12	-	-	105.4
O=C(Nc1ccccc1)NC1CCSc2ccccc21 (configuration not stated)	-	-	.
COc1ccccc1NC(=O)CSc1nnc(NC(=O)Nc2ccc(C)cc2)s1	-	-	78.0
Cc1ccc(C2NC(=O)c3n[nH]c(-c4cccs4)c32)cc1 (configuration not stated)	-	-	120.2
Cc1ccc(C)c(/C=C/c2cc(C(=O)O)c3ccccc3n2)c1	-	-	.
O=C(NCCc1csc(-c2ccc(F)cc2)n1)c1c(F)cccc1Cl	-	-	-
CCC(C)NC(=O)c1ccc2c(c1)sc1nc(-c3ccc(OC)cc3)cn12 (configuration not stated)	-	-	81
CCCNC(=O)c1cnn2c(C)c(Cc3c(C)cc(C)cc3C)c(C)nc12	-	39.8µM	-
Cc1ccc(OCc2nc(-c3ccc(C(=O)NCCc4ccc(S(N)(=O)=O)cc4)cc3)oc2C)cc1	-	-	82.3
CCOC(=O)c1cn[nH]c1S(=O)(=O)N(CC(C)C)CC(C)C	-	-	.
CC(C)(C)c1ccc(C(=O)Nc2onc3c2CCCC3)cc1	-	-	88.2
COc1ccc(-c2cn3nc(N4CCC(C(=O)Nc5cccc(OC)c5)CC4)sc3n2)cc1	-	-	75.8
CCOc1ccccc1NS(=O)(=O)c1ccc(-c2coc(C)n2)cc1	-	-	.
CNC(=O)NC(=O)CNC(c1ccccc1)c1ccccc1	-	-	.
SMILES	UDG counterscr	AID inh	DRV1 agonist
CCOC(=O)c1ccc(NS(=O)(=O)c2ccc(Br)s2)cc1	-	-	65.6
CCc1ccccc1N1CC(c2nc3ccccc3n2CCC2CCCCC2)CC1=O (configuration not stated)	79.4µM	?	-
N#C/C(=C\c1ccc(-c2ccc(C(=O)O)cc2)o1)c1nc2ccccc2[nH]1	-	-	-
CC(=O)c1c(Nc2ccc(Cl)cc2)oc(C)cc1=O	-	-	.
COc1ccc(C(=O)Nc2nc3c(s2)CCc2cc(OC)ccc2-3)cc1	79.4µM	-	-
COc1ccc2c(c1)Cc1sc(NC(=O)c3cccc(Cl)c3)nc1-2	-	-	?
S=C1NC2(CCCCC2)N=C1c1ccc(Cl)cc1Cl	-	-	.
COc1ccc(NC(=O)c2sc3nc4c(cc3c2N)CN(C(C)C)CC4)c(OC)c1	-	-	81
CC(Sc1ccccc1Cl)C(=O)NC1(C#N)CCSC1 (configuration not stated)	-	-	.
O=C(O)CCSc1ccc(Cl)cc1	-	-	.
COc1cccc(CNC(=O)c2oc3c(c2C)-c2nn(Cc4cccc(Cl)c4)cc2CC3)c1	-	?	-
COc1ccc(NS(=O)(=O)c2ccc3[nH]c4c(c3c2)CCCC4)c(OC)c1	-	-	-
COc1ccccc1Cc1nc2ccccc2nc1SCC(=O)N1CCc2ccccc21	-	-	-
CCCCN(Cc1ccccc1)c1ccc(NS(=O)(=O)c2ccc(CC(C)C)cc2)cc1C(=O)O	-	-	.
Cc1noc(C)c1S(=O)(=O)N(C)CC(=O)Nc1ccccc1C(C)C	-	-	.
Nc1nc[nH]c(=O)c1N	-	-	.
O=C(Nc1c(Cl)cccc1Cl)c1cc(-c2cccc(O)c2)on1	?	-	104.9
COc1cc(C2CC(=O)Nc3nc(N4CCCCC4)sc32)cc(OC)c1OC (configuration not stated)	-	35µM	.
O=c1[nH]cnc2nc[nH]c12	.	.	82.0
Cc1ccc(CN2CCc3nc(Nc4ccc5c(c4)OCCO5)ncc3C2)cc1	?	?	-
Cc1nn2c(=O)cc(COC(=O)c3ccc(NC(=O)COc4ccc(C)c(C)c4)cc3)nc2s1	-	-	-
COc1ccc(N(C(=O)c2ccccc2C)S(=O)(=O)c2ccc(C)cc2)cc1	79.4µM	?	-
NC(=S)N/N=C1\CCCCC1c1nccc2ccccc12 (configuration not stated)	-	-	.
COc1ccc(CNC(=O)Cn2nc(N3CCN(c4ccccc4)CC3)ccc2=O)c(OC)c1	-	-	-
COc1cc(C#N)ccc1OC(C)C(=O)c1ccccc1 (configuration not stated)	-	-	.
SMILES	UDG counterscr	AID inh	DRV1 agonist
COc1ccccc1N1CCN(CCCNC(=O)c2cnn(-c3cccc(Cl)c3)c2C2CCN(C(=O)OC(C)(C)C)CC2)CC1	?	?	-
CCOc1ccc(NC(=O)CNS(=O)(=O)c2ccc(Br)s2)cc1	-	-	-
CCCN(Cc1cc2ccc(C)cc2[nH]c1=O)S(=O)(=O)c1ccc(Cl)cc1	-	-	.
CC1CCCC(NC(=O)c2cc(Sc3cccc(Cl)c3)nc3ccccc23)C1C (configuration not stated)	-	-	.
CCc1ccc(OCCn2c(C3CC(=O)N(Cc4ccc(F)cc4)C3)nc3ccccc32)cc1 (configuration not stated)	?	?	-
COc1cc2c(=O)c(C(=O)c3ccc(C)c(C)c3)cn(Cc3ccc(F)cc3)c2cc1OC	-	45µM	-
CN1CCc2nc3sc(C(=O)Nc4c(F)cccc4F)c(N)c3cc2C1	-	-	-
Cc1cc(SCC(=O)NCCC#N)nc2c(C)cccc12	-	-	.
Cc1ccc(/C=C/C(=O)Nc2ccc(S(N)(=O)=O)cc2)o1	-	-	-
O=C(Nc1cccc(Cl)c1)C1CC2CCCC(C1)C2=O (configuration not stated)	-	-	.
COc1ccc(CNC(=O)c2ccc(CS(=O)(=O)c3ccccc3OC)o2)cc1	-	-	-
COc1ccc(-c2nc(S(=O)(=O)c3ccc4c(c3)OCCO4)c(N3CCOCC3)o2)cc1	-	-	.
CCN(CC)CCOc1ccc(C(O)(Cc2ccc(Cl)cc2)c2ccc(C)cc2)cc1 (configuration not stated)	.	.	63.1
CCOc1ccc(NS(=O)(=O)c2ccc3[nH]c4c(c3c2)CCCC4)cc1	-	-	-
Cc1cc(C)c2oc(-c3cc(NC(=O)c4ccco4)ccc3O)nc2c1	?	-	.
O=C(NC1CCCC1)C(Cl)c1ccccc1 (configuration not stated)	-	-	.

Bioassay records: PubChem BioAssay, National Center for Advancing Translational Sciences (NCATS)
